Results filed as inconclusive are left out. Active and inactive are the calls of the source. Unless noted, the call rests on the fitted dose curve; in most records, active means well fitted curve in either direction with a large enough effect (not every such curve was filed as active); inconclusive means small, poorly fitted or top-dose-only effect, or another doubt; inactive means flat fitted curve, though single readings scatter.
Columns and labels:
[1] = test system: HIV-1 nucleocapsid protein NCp7 (binding to TG oligonucleotide); assay: HIV Nucleocapsid (AID 346; call rule not given here;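 further: potency means the concentration at half of the fitted maximal effect; potency is for inhibitors that block NC binding and lower polarization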); details: HIV-1 NC / fluorescein-TGTGTGTG probe, fluorescence polarization
How it was run: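 Fluorescence polarization readout: labelled TG4xF oligo (10 nM) with 100 nM nucleocapsid protein, high-salt (250mM NaCl) Hepes pH 7.5 buffer containing zinc and fresh reducing agents. Compounds added by pin tool; incubation 1 hr, room temperature.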

[2] = molecular target: Lysosomal acid glucosylceramidase (Homo sapiens) (UniProt P04062); assay: Glucocerebrosidase-p2 (AID 348; in the data active means potency below about 10 µM; further: potency means the concentration at half of the fitted maximal effect); details: purified GBA, blue fluorogenic substrate, 40 min
Lysosomal acid glucosylceramidase (Homo sapiens), sequence (P04062 whole entry, looked up): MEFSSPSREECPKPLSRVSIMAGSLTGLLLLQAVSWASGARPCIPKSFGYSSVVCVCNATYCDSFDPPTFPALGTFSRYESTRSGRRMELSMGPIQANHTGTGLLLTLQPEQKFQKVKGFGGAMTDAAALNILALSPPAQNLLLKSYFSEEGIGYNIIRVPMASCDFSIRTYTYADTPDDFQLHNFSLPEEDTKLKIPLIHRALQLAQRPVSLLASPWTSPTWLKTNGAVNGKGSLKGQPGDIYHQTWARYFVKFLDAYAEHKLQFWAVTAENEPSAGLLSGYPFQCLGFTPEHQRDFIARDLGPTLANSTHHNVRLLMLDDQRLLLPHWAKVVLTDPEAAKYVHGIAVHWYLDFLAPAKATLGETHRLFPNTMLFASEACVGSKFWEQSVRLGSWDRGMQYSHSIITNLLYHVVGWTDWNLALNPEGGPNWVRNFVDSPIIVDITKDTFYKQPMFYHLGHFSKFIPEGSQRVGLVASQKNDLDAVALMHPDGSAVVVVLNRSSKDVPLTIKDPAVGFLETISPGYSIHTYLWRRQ
How it was run: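 Normal human glucocerebrosidase (0.2 nM) with blue fluorogenic substrate (80 uM final) in citrate/phosphate pH 5.9 with 10mM sodium taurocholate, 0.01% tween-20; 40 min RT, NaOH/glycine stop; fluorescence Ex 365/Em 440; AC50 from a titration from 0.6 nM upwards.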

[3] = AP1 Signaling Pathway (AID 357); details: ME-180 AP-1-bla reporter, EGF-induced, beta-lactamase ratio, 5 h; at 7.69 µM (top of the series) unless noted; further: on the % scale 0 is the no-effect control and ±100 the full control effect
How it was run: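 In this screen, ME-180 cells in Opti-MEM with 0.5% dialyzed FBS received EC50 EGF and compound titrations for 5 h. AP-1 reporter beta-lactamase was detected via CCF4 ratio, giving AC50 for positive and negative modulators.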

[4] = molecular target: Cytochrome P450 1A2 (Homo sapiens) (UniProt P05177); assay: p450-cyp1a2 (AID 410; calls by dose curve; further: potency means the concentration at half of the fitted maximal effect;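 on activity change, negative = inhibition: -100% = full effect of reference inhibitor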); details: recombinant CYP1A2, luciferin-ME demethylation, luminescence; series mostly up to 11.4 µM
Cytochrome P450 1A2 (Homo sapiens), sequence (P05177 whole entry, looked up): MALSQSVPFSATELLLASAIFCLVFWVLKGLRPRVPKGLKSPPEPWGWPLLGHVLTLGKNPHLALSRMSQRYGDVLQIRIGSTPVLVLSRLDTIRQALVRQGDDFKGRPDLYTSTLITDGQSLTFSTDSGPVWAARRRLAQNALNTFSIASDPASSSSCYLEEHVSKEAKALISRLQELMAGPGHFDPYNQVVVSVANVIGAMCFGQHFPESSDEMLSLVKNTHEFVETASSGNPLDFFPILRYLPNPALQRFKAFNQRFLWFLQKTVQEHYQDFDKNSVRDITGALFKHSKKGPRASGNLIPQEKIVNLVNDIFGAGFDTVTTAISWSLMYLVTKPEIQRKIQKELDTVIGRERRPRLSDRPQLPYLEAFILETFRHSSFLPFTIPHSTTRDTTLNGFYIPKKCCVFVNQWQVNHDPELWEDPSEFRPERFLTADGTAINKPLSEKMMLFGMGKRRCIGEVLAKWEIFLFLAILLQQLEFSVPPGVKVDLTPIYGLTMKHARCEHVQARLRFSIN
How it was run: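 Read-out is luminescence from luciferin produced by CYP1A2 demethylation of Luciferin-ME (100uM, at Km). Detection reagent stopped the 60 min NADPH-dependent reaction; signals were normalized to 57 uM furafylline.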

[5] = NFAT Signaling Pathway (AID 444); details: Jurkat NFAT-bla M1, carbachol, beta-lactamase ratio, 5 h; at 7.69 µM (top of the series) unless noted;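 further: carbachol stimulus at about its EC50 of 1 µM final; on the % scale 0 is the no-effect control and ±100 the full control effect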
How it was run: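 Read-out: CCF4 FRET ratio (460 nm/530 nm) after 1 h RT dye loading, used for %activity and AC50 from titration series. Cells: Jurkat NFAT-β-lactamase/M1 line, treated with compound plus 1 uM carbachol for 5 h, 37 °C.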

[6] = Stat Signaling Pathway (AID 446); details: ME-180 (cervical carcinoma) SIE beta-lactamase reporter, IL-6 stimulated, 5 h; at 7.69 µM (top of the series) unless noted;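 further: ME-180 cervical cancer cells given 40 pM IL-6 alongside compound; SIE-controlled beta-lactamase reporter measured as 460/530 nm FRET emission ratio; on the % scale 0 is the no-effect control and ±100 the full control effect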
How it was run: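 Compound effects on IL-6-induced STAT reporter activity were measured in ME-180 cells. After overnight culture, cells were co-treated with 40 pM IL-6 for 5 hrs before beta-lactamase substrate loading at room temperature.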

[7] = molecular target: Glucocorticoid receptor (Homo sapiens) (UniProt P04150); assay: GR-GFP Redistribution (AID 450;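 active means compounds whose dose series gives a full or clear partial fitted curve of increased nuclear translocation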; further: potency means the concentration at half of the fitted maximal effect); details: U2OS GR-GFP nuclear translocation, laser cytometry, 2 h
Glucocorticoid receptor (Homo sapiens), sequence (P04150 whole entry, looked up, the tested form may be a part): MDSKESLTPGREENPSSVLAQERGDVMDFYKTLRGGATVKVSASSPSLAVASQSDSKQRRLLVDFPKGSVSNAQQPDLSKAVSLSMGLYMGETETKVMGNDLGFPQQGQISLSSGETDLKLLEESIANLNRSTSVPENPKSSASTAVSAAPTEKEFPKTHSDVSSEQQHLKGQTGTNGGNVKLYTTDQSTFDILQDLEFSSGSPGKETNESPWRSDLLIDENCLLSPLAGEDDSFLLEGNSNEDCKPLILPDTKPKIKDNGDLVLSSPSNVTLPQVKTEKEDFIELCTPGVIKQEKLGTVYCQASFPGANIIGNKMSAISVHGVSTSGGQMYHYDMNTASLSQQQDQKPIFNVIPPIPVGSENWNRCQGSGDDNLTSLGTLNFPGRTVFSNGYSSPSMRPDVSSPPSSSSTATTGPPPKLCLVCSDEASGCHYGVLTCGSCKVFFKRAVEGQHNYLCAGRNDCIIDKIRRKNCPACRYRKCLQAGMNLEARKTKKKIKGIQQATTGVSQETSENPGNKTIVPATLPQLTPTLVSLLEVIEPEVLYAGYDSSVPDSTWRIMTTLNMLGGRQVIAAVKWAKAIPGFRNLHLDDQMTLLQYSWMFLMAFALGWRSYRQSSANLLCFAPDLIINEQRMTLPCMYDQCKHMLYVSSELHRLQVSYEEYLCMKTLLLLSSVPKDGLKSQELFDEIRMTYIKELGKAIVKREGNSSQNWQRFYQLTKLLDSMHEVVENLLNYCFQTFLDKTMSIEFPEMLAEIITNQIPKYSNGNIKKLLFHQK

[8] = molecular target: Glucocorticoid receptor (Homo sapiens) (UniProt P04150); assay: GR-EFC Redistribution (AID 451; calls by dose curve; further: potency means the concentration at half of the fitted maximal effect); details: CHO-K1 GR-EFC translocation, beta-gal luminescence, 2 h
How it was run: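 Translocation of GR-ED fusion to nuclear EA restores b-gal, read by luminescence after 1 h room-temperature detection. Engineered CHO-K1 biosensor cells, 1,000/well, exposed 2 h at 37 C to titrations up to 46 uM final.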

[9] = molecular target: Mitogen-activated protein kinase 10 (Mus musculus) (UniProt Q61831); assay: JNK3 AlphaScreen Assay (AID 530); details: JNK3 lysate, c-Jun phosphorylation; series mostly up to 57.1 µM;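 further: kinase came from lysate of stimulated human HepG2 cells; signal reports phosphorylation of biotinylated GST-cJun 1-79 at Ser73 with 10 µM ATP; on the % scale 0 is the no-effect control and ±100 the full control effect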
How it was run: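 Kinase buffer: 20 mM Tris-HCl pH 7.6, 10 mM MgCl2, 1 mM DTT, 0.1 mM Na3VO4, 0.01% Tween-20; ATP 10 uM. Substrate biotin-GST-cJun(1-79), enzyme from activated HepG2 lysates. Detection by Ser73 phospho-antibody AlphaScreen.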

[10] = molecular target: 3',5'-cyclic-AMP phosphodiesterase 4B (Homo sapiens) (UniProt Q07343); assay: qHTS Assay for Inhibitors of PDE-IV (AID 607; active means well fitted activation curve with a large enough effect in the main read-out, with a control signal flat, not every such curve was filed as active; further: % of control where 0% means no effect); details: HEK293 ACTOne CNG channel cells, membrane potential fluorescence; series mostly up to 22.9 µM
3',5'-cyclic-AMP phosphodiesterase 4B (Homo sapiens), sequence (Q07343 whole entry, looked up): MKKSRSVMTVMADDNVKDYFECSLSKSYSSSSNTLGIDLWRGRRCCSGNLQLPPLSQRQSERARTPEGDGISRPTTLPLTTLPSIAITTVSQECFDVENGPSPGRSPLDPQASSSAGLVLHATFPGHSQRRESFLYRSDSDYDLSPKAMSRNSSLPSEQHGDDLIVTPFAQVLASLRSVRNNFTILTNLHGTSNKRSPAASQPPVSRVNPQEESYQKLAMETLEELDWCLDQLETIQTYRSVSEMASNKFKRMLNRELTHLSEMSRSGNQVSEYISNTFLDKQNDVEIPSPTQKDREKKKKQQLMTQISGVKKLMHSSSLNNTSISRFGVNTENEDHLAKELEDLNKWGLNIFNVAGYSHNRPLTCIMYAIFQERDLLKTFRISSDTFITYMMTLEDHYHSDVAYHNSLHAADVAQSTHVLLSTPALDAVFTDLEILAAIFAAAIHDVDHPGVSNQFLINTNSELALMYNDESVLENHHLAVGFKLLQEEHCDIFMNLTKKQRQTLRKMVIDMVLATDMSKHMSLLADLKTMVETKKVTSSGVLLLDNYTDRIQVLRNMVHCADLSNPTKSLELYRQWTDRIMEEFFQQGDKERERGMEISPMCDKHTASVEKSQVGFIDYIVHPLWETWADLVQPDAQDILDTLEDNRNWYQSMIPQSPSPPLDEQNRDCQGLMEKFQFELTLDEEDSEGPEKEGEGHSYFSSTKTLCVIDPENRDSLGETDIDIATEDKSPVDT
How it was run: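 ACTOne HEK293 cells carry a modified cAMP-gated CNG channel and express endogenous PDE4; plated 1000 cells/well, compounds up to 22.9 uM final. Membrane-potential dye fluorescence (ex 535/em 590) was read; parental cells received 10 uM forskolin + 100 uM RO 20-1724.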

[11] = molecular target: Cytochrome P450 3A4 (Homo sapiens) (UniProt P08684); assay: qHTS Assay for Activators of Cytochrome P450 3A4 (AID 885; active means well fitted activation curve with a large enough effect; further: nearly all actives have a fitted effect of over 65% in size); details: recombinant CYP3A4, Luciferin-PPXE luminescence, 60 min; series mostly up to 57.1 µM
Cytochrome P450 3A4 (Homo sapiens), sequence (P08684 whole entry, looked up): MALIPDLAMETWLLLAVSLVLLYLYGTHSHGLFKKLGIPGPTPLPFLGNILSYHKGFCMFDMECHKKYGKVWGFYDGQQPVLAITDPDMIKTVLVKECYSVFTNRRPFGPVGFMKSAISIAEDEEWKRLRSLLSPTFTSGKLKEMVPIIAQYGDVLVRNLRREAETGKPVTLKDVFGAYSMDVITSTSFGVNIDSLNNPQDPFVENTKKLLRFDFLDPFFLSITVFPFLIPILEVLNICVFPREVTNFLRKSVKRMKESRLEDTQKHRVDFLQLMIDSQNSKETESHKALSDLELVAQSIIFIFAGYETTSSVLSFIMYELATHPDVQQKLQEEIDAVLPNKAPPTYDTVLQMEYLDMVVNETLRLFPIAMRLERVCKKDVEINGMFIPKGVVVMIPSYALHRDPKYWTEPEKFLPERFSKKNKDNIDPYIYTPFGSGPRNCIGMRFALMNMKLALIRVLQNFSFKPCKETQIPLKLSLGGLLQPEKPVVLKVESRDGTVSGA
How it was run: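 CYP3A4 activity: Luciferin-PPXE O-dealkylation, 25uM substrate, 200mM KPO4, RT throughout. Read-out is luciferase luminescence; higher values reflect activation.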

COc1cccc(Cn2c(=O)c(-c3cccs3)nc3cnc(N4CCNCC4)nc32)c1
inactive: Potency [1] > 20 µM

O=C(c1ccco1)N1CCC[C@@]2(CCN(Cc3ccccc3)C2)C1
inactive: Potency [1] > 20 µM

COc1ccc(NC(=O)N2CCC3(CC2)CCN(S(C)(=O)=O)CC3)cc1
inactive: Potency [1] > 20 µM

Cc1nc2cnc(Oc3cccc(Cl)c3)nc2n(CCC#N)c1=O
inactive: Potency [1] > 20 µM

O=C(Nc1ccccc1)N1CCC2(CC1)CCN(S(=O)(=O)c1ccccc1)CC2
inactive: Potency [1] > 20 µM

COc1ccc(-n2c(=O)c(-c3cccc(C#N)c3)nc3cnc(N4CCNCC4)nc32)cc1
inactive: Potency [1] > 20 µM

CN1CCN(c2ncc3nc(-c4cc(F)cc(F)c4)c(=O)n(C4CC4)c3n2)CC1
inactive: Potency [1] > 20 µM

CS(=O)(=O)N1CCC2(CC1)CN(C(=O)Nc1ccccc1)C2
inactive: Potency [1] > 20 µM

COC(=O)[C@H]1C(=O)[C@H](C(=O)OC)[C@@H]2CC[C@H]1N2C
inactive: Potency [2] > 11.4 µM | activity change, negative = inhibition [3] 12.9% | activity change, negative = inhibition [5] 11.3% | activity, negative = inhibition [6] 7.99% | Potency [7] > 46 µM | Potency [8] > 9.22 µM | activity change, negative = inhibition [9] 4.63% [at 11.4 µM]
active: Potency [4] 794 nM

CC(C)NC(=O)N1CC[C@@]2(CCCN(C(=O)c3cnccn3)C2)C1
inactive: Potency [1] > 20 µM

NCCc1c[nH]c2ccc(OC(=O)C(=O)O)cc12
inactive: Potency [2] > 11.4 µM | activity change, negative = inhibition [3] 9.07% | activity change, negative = inhibition [5] 6.17% | activity, negative = inhibition [6] 10.1% | Potency [7] > 46 µM | Potency [8] > 9.22 µM | activity change, negative = inhibition [9] 8.58% [at 11.4 µM] | outcome [10]
active: Potency [4] 2510 nM

CN(C)CS/C(N)=N/[C@H](O)C(Cl)(Cl)Cl
inactive: Potency [2] > 11.4 µM | activity change, negative = inhibition [3] 1.46% | activity change, negative = inhibition [4] 4.1% [at 2.29 µM] | activity change, negative = inhibition [5] 23.1% | activity, negative = inhibition [6] 3.46% | Potency [7] > 46 µM | Potency [8] > 9.22 µM | activity change, negative = inhibition [9] 3.54% [at 11.4 µM]

COc1ccc(Oc2ncc3nc(-c4ccc(Cl)cc4)c(=O)n(C)c3n2)cc1
inactive: Potency [1] > 20 µM

COc1cccc(Cn2c(=O)c(-c3ccc(F)cc3)nc3cnc(N(C)C)nc32)c1
inactive: Potency [1] > 20 µM

C[C@H](Br)C(=O)N[C@H](CO)C(=O)O
inactive: Potency [2] > 11.4 µM | activity change, negative = inhibition [3] -6.82% | Potency [4] | activity change, negative = inhibition [5] 5.22% | activity, negative = inhibition [6] -2.06% | Potency [7] > 46 µM | Potency [8] > 9.22 µM | activity change, negative = inhibition [9] 0.572% [at 11.4 µM] | outcome [10]

c1cncc(CNc2cc(-c3ccc4c(c3)OCO4)ncn2)c1
inactive: Potency [1] > 20 µM | Potency [11]

COc1ccc(-c2nc3cnc(Oc4cccc(Cl)c4)nc3n(C3CC3)c2=O)cc1
inactive: Potency [1] > 20 µM

NC(CCl)=N[C@H]1CN2CCC1CC2
inactive: Potency [2] > 11.4 µM | activity change, negative = inhibition [3] 5.68% | Potency [4] | activity change, negative = inhibition [5] 1.17% | activity, negative = inhibition [6] 13.9% | Potency [7] > 46 µM | Potency [8] > 9.22 µM | activity change, negative = inhibition [9] 1.59% [at 11.4 µM]

O=[As](O)(O)c1ccc(N=Nc2ccc(O)cc2)cc1
inactive: Potency [2] > 11.4 µM | activity change, negative = inhibition [3] 3.33% | Potency [4] | activity change, negative = inhibition [5] 9.82% | activity, negative = inhibition [6] 3.63% | Potency [7] > 46 µM | Potency [8] > 9.22 µM | activity change, negative = inhibition [9] -2.48% [at 11.4 µM] | outcome [10]

O=C(O)C[C@H]1NCc2cc3ccccc3nc21
inactive: Potency [2] > 11.4 µM | activity change, negative = inhibition [3] 2.39% | activity change, negative = inhibition [4] -4.9% [at 2.29 µM] | activity change, negative = inhibition [5] 13.5% | activity, negative = inhibition [6] 5.32% | Potency [7] > 46 µM | Potency [8] > 9.22 µM | activity change, negative = inhibition [9] 1.75% [at 11.4 µM] | outcome [10]

— PubChem BioAssay (NCATS)
